PubChem BioAssay (NCI)
Where “and” joins values, the source holds several entries; their conditions need not be identical. Equal entries are not always repeated. About 79,000 compounds went through this panel and 15% of them were active in at least one assay; those are over-represented in the sample as a whole. Some compounds were tested as several samples or in several runs, with calls that do not always agree. Calls of active or inactive are those of the source. Rule as the data show it: active = growth inhibition above about 70%; inactive = the rest.

Tests used:
[1] = NCI Yeast Anticancer Drug Screen. Data for the rad50 strain (AID 155);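 also: 0% = growth of vehicle-only cultures of the same strain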; conditions: S. cerevisiae rad50 strain growth inhibition, stronger effect = higher value
Procedure, shortened: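 Relative growth inhibition (compound vs vehicle) was measured in yeast with a defined repair-gene alteration.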

[2] = NCI Yeast Anticancer Drug Screen. Data for the mec2-1 strain (AID 157); conditions: S. cerevisiae mec2-1 strain, stronger effect = higher value
Procedure, shortened: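 Strain: mec2-1 (DNA repair/cell cycle alteration). Compound exposure, then growth measured; inhibition expressed relative to vehicle.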

[3] = NCI Yeast Anticancer Drug Screen. Data for the sgs1 mgt1 strain (AID 161);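 also: 0% = growth of cultures given vehicle only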; conditions: S. cerevisiae sgs1 mgt1 strain, stronger effect = higher value
Procedure, shortened: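 Genetically altered yeast, compound exposure, growth inhibition relative to vehicle.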

[4] = NCI Yeast Anticancer Drug Screen. Data for the cln2 rad14 strain (AID 165);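 also: 0% = growth equal to vehicle treated cultures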; conditions: S. cerevisiae cln2 rad14 strain, stronger effect = higher value
Procedure, shortened: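 Compounds are applied to the cln2 rad14 yeast strain, and growth is then compared with that of vehicle-treated cultures to give inhibition.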

[5] = NCI Yeast Anticancer Drug Screen. Data for the bub3 strain (AID 167); conditions: S. cerevisiae bub3 mutant strain, stronger effect = higher value
Procedure, shortened: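 Screening used yeast with an engineered genetic alteration affecting cell cycle control. Compound-exposed cultures were compared with vehicle cultures, and reduced growth was taken as inhibition.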

[6] = NCI Yeast Anticancer Drug Screen. Data for the mlh1 rad18 strain (AID 175); conditions: S. cerevisiae mlh1 rad18 strain growth inhibition, stronger effect = higher value
Procedure, shortened: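 Read-out is yeast growth inhibition, calculated against vehicle-only controls. The compound was applied to a strain engineered with DNA damage repair alterations.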

[7] = at 5.0 µM (retest, dose inferred, filed as 0.5)
[8] = at 50.0 µM (retest, dose inferred, filed as 5.0)

Row | Structure (SMILES) | growth inhibition [1, 7] | growth inhibition [1, 8] | growth inhibition ([1]; at 50.0 µM) | growth inhibition [2, 7] | growth inhibition [2, 8] | growth inhibition ([2]; at 50.0 µM) | growth inhibition [3, 7] | growth inhibition [3, 8] | growth inhibition ([3]; at 50.0 µM) | growth inhibition [4, 7] | growth inhibition [4, 8] | growth inhibition ([4]; at 50.0 µM) | growth inhibition [5, 7] | growth inhibition [5, 8] | growth inhibition ([5]; at 50.0 µM) | growth inhibition [6, 7] | growth inhibition [6, 8] | growth inhibition ([6]; at 50.0 µM)
1 | N#Cc1c(-c2ccccc2)cc(-c2ccccc2)n(C2OC(CO)C(O)C(O)C2O)c1=S (stereo not given) | -4% (inactive) and 0% (inactive) | 4% (inactive) and -12% (inactive) | 93% (active) and 32.5% (inactive) | -7% (inactive) and -4% (inactive) | -19% (inactive) and -15% (inactive) | 40.9% (inactive) and -23.4% (inactive) | -14% (inactive) and 4% (inactive) | 10% (inactive) and 8% (inactive) | 4% (inactive) and -26.1% (inactive) | 10% (inactive) and -1% (inactive) | 22% (inactive) and 18% (inactive) | -35% (inactive) and -38.9% (inactive) | -1% (inactive) and 10% (inactive) | 11% (inactive) and 4% (inactive) | 53.6% (inactive) and -49.4% (inactive) | 9% (inactive) and 1% (inactive) | 8% (inactive) and -7% (inactive) | 60.5% (inactive) and 1% (inactive)
2 | COc1ccc2c(c1)C(Cc1ccc(Oc3ccc(CC4c5cc(OC)ccc5CC[N+]4(C)C)cc3)cc1)[N+](C)(C)CC2 (stereo not given) | -12% (inactive) | 62% (inactive) | 96.8% (active) | -6% (inactive) | 51% (inactive) | 97.2% (active) | -7% (inactive) | 91% (active) | 99.2% (active) | -4% (inactive) | 54% (inactive) | 72% (active) | -3% (inactive) | 82% (active) | 84.7% (active) | -10% (inactive) | 95% (active) | 98.8% (active)
3 | Cc1ccc(S(=O)(=O)SC/C=C\CSS(=O)(=O)c2ccc(C)cc2)cc1 | 4% (inactive) and 51% (inactive) | 97% (active) and 95% (active) | 93.3% (active) and 74.7% (active) | 14% (inactive) and -2% (inactive) | 97% (active) | 97% (active) and 5.65% (inactive) | 12% (inactive) and 67% (inactive) | 95% (active) and 97% (active) | 95.8% (active) and 76.7% (active) | 3% (inactive) and 12% (inactive) | 94% (active) | 88.6% (active) and 22.6% (inactive) | 12% (inactive) and 17% (inactive) | 99% (active) and 98% (active) | 96.5% (active) and -3.05% (inactive) | 2% (inactive) and 53% (inactive) | 98% (active) and 95% (active) | 95.9% (active) and 41.2% (inactive)
4 | Cn1c(N)nc(=O)c2[nH]cnc21 | -1% (inactive) | -1% (inactive) | -4.3% (inactive) | -1% (inactive) | -2% (inactive) | 11.8% (inactive) | -3% (inactive) | -4% (inactive) | 6.9% (inactive) | 2% (inactive) | -3% (inactive) | 86.8% (active) | 1% (inactive) | -3% (inactive) | -9.25% (inactive) | -3% (inactive) | 0% (inactive) | -17.2% (inactive)
5 | CCOC(=O)C1=C(C(=O)c2ccc(OC)cc2)C(c2c(Cl)cccc2Cl)C(C(=O)c2ccc(OC)cc2)=C(C(=O)OCC)N1 | 8% (inactive) | 19% (inactive) | 53.9% (inactive) | 6% (inactive) | 35% (inactive) | 71% (active) | 19% (inactive) | -5% (inactive) | 70.3% (active) | -19% (inactive) | 18% (inactive) | 88.2% (active) | 14% (inactive) | 7% (inactive) | 88.7% (active) | 6% (inactive) | 0% (inactive) | 81.8% (active)
6 | CN(C)C(=Nc1nc(=[N+](C)C)ss1)N(C)C | -17% (inactive) | -10% (inactive) | 93% (active) | 3% (inactive) | 8% (inactive) | 44.2% (inactive) | 8% (inactive) | -19% (inactive) | 86% (active) | 12% (inactive) | 13% (inactive) | 30.4% (inactive) | 10% (inactive) | 10% (inactive) | 49.4% (inactive) | 15% (inactive) | 13% (inactive) | 81.8% (active)
7 | ON=C(Cc1ccccc1)Cc1ccccc1 | 7% (inactive) | -7% (inactive) | 20.4% (inactive) and 1.3% (inactive) | -4% (inactive) | -8% (inactive) | 5.7% (inactive) and -6.9% (inactive) | 1% (inactive) | 34% (inactive) | 23.2% (inactive) and 82.5% (active) | 2% (inactive) | -8% (inactive) | 46.2% (inactive) and -4.6% (inactive) | -83% (inactive) | -3% (inactive) | -2.8% (inactive) and 17.2% (inactive) | 1% (inactive) | 9% (inactive) | 61.8% (inactive) and 27.9% (inactive)
8 | Cc1ccc(S(=O)(=O)C23C(N=NC2(C)C)C3(C)C)cc1 (stereo not given) | 10% (inactive) | 3% (inactive) | -4.7% (inactive) | 4% (inactive) | -3% (inactive) | -10.6% (inactive) | -16% (inactive) | 4% (inactive) | 1.25% (inactive) | 8% (inactive) | 15% (inactive) | -39.9% (inactive) | 15% (inactive) | -2% (inactive) | -45.8% (inactive) | -1% (inactive) | -16% (inactive) | 8.4% (inactive)
9 | NNc1c2ccccc2nc2ccccc12 | 9% (inactive) | 79% (active) | 21.1% (inactive) and 95.8% (active) | 6% (inactive) | 43% (inactive) | 18.4% (inactive) and 85.8% (active) | 1% (inactive) | 47% (inactive) | -10% (inactive) and 94% (active) | 4% (inactive) | 38% (inactive) | -19.1% (inactive) and 92.5% (active) | -5% (inactive) | 48% (inactive) | -21.5% (inactive) and 93.5% (active) | 2% (inactive) | 86% (active) | 8.4% (inactive) and 96.8% (active)
10 | c1ccc2c(c1)CC1=C(O2)c2ccccc2OC1 | -2% (inactive) | 48% (inactive) | 37.5% (inactive) | 2% (inactive) | 78% (active) | 39.5% (inactive) | 5% (inactive) | 76% (active) | 42.7% (inactive) | -3% (inactive) | 22% (inactive) | 46.1% (inactive) | 4% (inactive) | 80% (active) | 53% (inactive) | 6% (inactive) | 89% (active) | 92.1% (active)
11 | COc1cc(/C=C/C(=O)NCCCCN=[N+]=[N-])ccc1OCc1ccccc1 | -1% (inactive) | -13% (inactive) | 89.8% (active) | 1% (inactive) | -11% (inactive) | 82.2% (active) | -7% (inactive) | 1% (inactive) | 27.4% (inactive) | -9% (inactive) | -13% (inactive) | -3.15% (inactive) | -6% (inactive) | -8% (inactive) | 10.1% (inactive) | -3% (inactive) | -11% (inactive) | 39.9% (inactive)
12 | COc1cc2c(cc1OC)C(Cc1c3ccccc3cc3ccccc13)N(C)CC2 (stereo not given) | 4% (inactive) | 41% (inactive) | 16.2% (inactive) | -18% (inactive) | 43% (inactive) | 14.8% (inactive) | 1% (inactive) | 50% (inactive) | 93.1% (active) | 0% (inactive) | 3% (inactive) | 62.5% (inactive) | 0% (inactive) | 15% (inactive) | 58.3% (inactive) | 3% (inactive) | 56% (inactive) | 99.4% (active)
13 | O=[N+]([O-])Cc1cnc2nncn2n1 | -6% (inactive) | 96% (active) | 86.3% (active) | -9% (inactive) | 97% (active) | 98.4% (active) | 2% (inactive) | 96% (active) | 99.2% (active) | 2% (inactive) | 53% (inactive) | 24.2% (inactive) | -27% (inactive) | 99% (active) | 38.5% (inactive) | -12% (inactive) | 97% (active) | 87.5% (active)
14 | O=C1N(c2ccccc2)C(=O)N1c1ccccc1 | -8% (inactive) | -6% (inactive) | 1.05% (inactive) and 0.3% (inactive) | -19% (inactive) | -1% (inactive) | 25.6% (inactive) and -2.2% (inactive) | -11% (inactive) | 3% (inactive) | 43.2% (inactive) and -12.2% (inactive) | 20% (inactive) | 17% (inactive) | 0.1% (inactive) and -20.9% (inactive) | 14% (inactive) | 17% (inactive) | 22.1% (inactive) and -12.4% (inactive) | -16% (inactive) | -11% (inactive) | 28.6% (inactive) and 2.3% (inactive)
15 | O=Cc1cc([N+](=O)[O-])ccc1O.[Eu] | 28% (inactive) | 51% (inactive) | 81.3% (active) | 46% (inactive) | 69% (inactive) | 86.1% (active) | -4% (inactive) | 95% (active) | 91.2% (active) | 18% (inactive) | 97% (active) | 83.2% (active) | 49% (inactive) | 96% (active) | 85.8% (active) | 29% (inactive) | 64% (inactive) | 86.2% (active)
